# Source: PubChem BioAssay
# HepG2 viability – kills HepG2 cells in TGF-b inhibitor counter-screen. actives 0.76% (n = 410,000). Potency, µM (titrated, usually from 46.1 µM), usual class: cytotoxic. AID 588856. HepG2 CAGA-GFP viability, ATP luminescence, 18 h
#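 HepG2 CAGA-GFP cells (1000/well, DMEM with 1% FBS) received compound, then TGF-beta at 500 pg/mL final, and were incubated 18 hours at 37 degrees C. Viability was read by CellTiter-Glo luminescence. Media-only wells were set as complete cell-killing and DMSO as no toxicity.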
# DT40 TDP1 no CPT – qHTS for Inhibitors of human tyrosyl-DNA phosphodiesterase 1 (TDP1): qHTS in cells in absence of CPT; actives 15% (n = 420,000); AID 686978, 2013; DT40 Tdp1-/- hTDP1 cells, no CPT, ATP luminescence, 48 h; Potency, µM (highest dose often 46.2 µM), hits mostly inhibitors; also: nearly all actives have a fitted effect of over 55% in size
#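 Growth kinetics read by CellTiter-Glo luminescence after ≥48 hr at 37 °C. Cells: DT40 Tdp1-/- stably carrying human TDP1, 400 per well, compound exposure in the absence of CPT (DMSO vehicle).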
# DT40 TDP1 CPT – growth inhibition of DT40 Tdp1-/-;hTDP1 cells with camptothecin (screen for TDP1 inhibitors); AID 686979; actives 12% (n = 420,000); chicken DT40 Tdp1-/-;hTDP1 cells + 20 nM CPT, ATP luminescence, 48 h; Potency, µM (top dose mostly 46.2 µM), actives largely listed as inhibitors; also: nearly all actives have a fitted effect of over 55% in size
#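 Chicken DT40 Tdp1-/- cells complemented with human TDP1, 400 cells/well, exposed to compounds plus 20 nM camptothecin for at least 48 h at 37 C; viability read as ATP content by CellTiter-Glo luminescence.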
# TGFb SMAD3 inh – inhibitors of TGF-b signaling; HepG2 CAGA-GFP TGF-b/SMAD3 reporter, GFP fluorescence, 18 h; TGF-beta stimulated, 500 pg/mL final; Potency, µM (series often up to 46.1 µM), hits mostly inhibitors; actives 1.2% (n = 410,000); AID 588855; also: nearly all actives have a fitted effect of over 65% in size
#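 HEPG2 CAGA-GFP, 1000 cells/well; 2 h settle, 37 C; cpd via pin tool; TGF-b 500 pg/mL final; 18 h, 37 C; GFP imaging ex488/em500-530; %Activity normalised to -TGF-b and +DMSO controls; CRC fit, curve class.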
# TDP1 block – TDP1 (human) enzyme inhibition; Q9NUW8; recombinant TDP1, AlphaScreen DNA substrate cleavage; Potency, µM (doses to about 130 µM), most hits filed as inhibitors; actives 0.28% (n = 350,000); also: nearly all actives have a fitted effect of over 40% in size
# Target sequence (Q9NUW8 whole entry, looked up): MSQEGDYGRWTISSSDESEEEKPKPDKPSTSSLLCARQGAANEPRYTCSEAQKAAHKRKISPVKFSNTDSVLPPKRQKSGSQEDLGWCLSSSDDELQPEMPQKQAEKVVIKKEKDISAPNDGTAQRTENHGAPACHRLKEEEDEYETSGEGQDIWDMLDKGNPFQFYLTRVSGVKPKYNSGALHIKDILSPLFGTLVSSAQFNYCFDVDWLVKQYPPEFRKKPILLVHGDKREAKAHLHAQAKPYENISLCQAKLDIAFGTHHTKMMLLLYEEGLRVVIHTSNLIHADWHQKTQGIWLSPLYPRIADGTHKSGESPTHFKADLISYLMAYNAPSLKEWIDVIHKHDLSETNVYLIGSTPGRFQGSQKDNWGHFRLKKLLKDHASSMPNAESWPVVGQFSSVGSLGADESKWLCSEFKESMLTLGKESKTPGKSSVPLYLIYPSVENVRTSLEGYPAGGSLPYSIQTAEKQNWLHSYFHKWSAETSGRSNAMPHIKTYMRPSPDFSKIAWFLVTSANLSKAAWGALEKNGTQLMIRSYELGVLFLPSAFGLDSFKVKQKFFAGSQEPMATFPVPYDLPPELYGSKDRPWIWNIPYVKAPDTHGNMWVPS
#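 Recombinant E. coli-expressed Tdp1 (1 nM) preincubated with compound 15 min at RT, then 5'-biotin/3'-phosphotyrosine-FITC DNA substrate (15 nM) added for 5 min. AlphaScreen beads (10 ug/ml) added, 10 min RT; tyrosine-FITC cleavage read as signal loss.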
# IL1B secr inh – inflammasome signaling inhibition, IL-1 beta readout. AID 743279. actives 4.7% (n = 360,000). THP-1 LPS/ATP IL-1B secretion, AlphaLISA, 16 h; hits give low values. activity change, % at 57.5 µM; in the data active = activity change below about -50%; inconclusive = mostly about -30% to -49%
#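 Secreted IL-1B measured by AlphaLISA bead assay after 16 h compound exposure of THP-1 cells; compounds (final up to 57.5 uM) added 1 h before LPS (250 ng/mL) and ATP (1.25 mM) stimulation; lower signal means less secretion.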
# Hits are given with their value; i = inactive; ? = inconclusive; nt = no result shown; ! = not active in a repeat; [ ] = dose if it differs, or a comment. Shown are actives, neighbours in structure and some others; about 19% of the full set was active somewhere. Unless noted, calls follow the shape of the dose curve; as a rule, active = well fitted curve in the direction sought with a large enough effect; inconclusive = small, poorly fitted or top-dose-only effect, or another doubt; inactive = no such curve, though single readings can be large; an effect the other way counts as inactive or inconclusive.
SMILES,HepG2 viability,DT40 TDP1 no CPT,DT40 TDP1 CPT,TGFb SMAD3 inh,TDP1 block,IL1B secr inh
Cc1ccc(NC(=O)N2CCCC2C(=O)Nc2c(C)cc(C)cc2C)cc1 (stereo unspecified),i,i,i,i,nt,i
Cc1cc(Br)ccc1NC(=O)COc1cc(=O)n(C)c2ccccc12,i,?,?,i,i,nt
CCc1nnc(NC(=O)c2ccccc2NC(=O)C2CCN(C(=O)c3ccco3)CC2)s1,i,11µM,14µM,i,nt,nt
Cc1ccc(CNC(=O)CSc2nc3c(sc4ccccc43)c(=O)n2CCCC(=O)NCCO)cc1,i,?,i,i,i,nt
COc1ccc(OC)c(NC(=O)C23CC4CC(C2)CC(n2cnc(Br)n2)(C4)C3)c1,i,10µM,11.2µM,i,i,i
Cc1cccc(Nc2nc(-c3c(C)nc4ccccn34)cs2)c1,i,11µM,13µM,?,i,-96
COc1ccccc1N(C(=O)c1cncc(Br)c1)c1nc(-c2ccc(C)cc2)cs1,i,18µM,21µM,?,i,i
NNC(=O)Cn1nc(Cc2ccccc2)n(N)c1=O,i,i,i,i,i,i
Cc1ccc(C(O)c2ncc(-c3ccc4ccccc4c3)[nH]2)c(C)c1 (stereo unspecified),i,i,?,i,nt,i
Cc1cc(C)c2nc(NC(=O)c3ccc([N+](=O)[O-])o3)sc2c1,i,i,i,i,nt,?
Cc1ccc(Cn2ccc(NC(=O)c3cc(CC(C)C)on3)n2)cc1,i,21µM,?,i,i,i
COc1cccc(CNCCCSc2nnnn2C)c1OC,i,i,i,i,i,nt
FC(F)(F)Oc1ccc(NC(=S)Nc2ccccc2N2CCOCC2)cc1,i,16µM,?,i,i,i
CCOc1ccc(-n2ccnc2SCC(=O)Nc2nc3ccc(C)cc3s2)cc1,i,i,i,i,i,nt
Cc1ccc(CC2CC(=O)N(c3nc4ccccc4s3)C2=O)cc1 (stereo unspecified),i,i,i,i,i,i
COc1ccc(CNC(=O)Cn2c(=O)ccc3cc(S(=O)(=O)N4CCCC4)ccc32)cc1,i,i,i,i,i,nt
Cc1ccc(NC(=O)c2cncc(Br)c2)c([N+](=O)[O-])c1,i,i,i,i,i,i
COc1ccc(C(=O)Cn2c(=O)c(-c3cc(C)ccc3NC(C)=O)nc3ccccc32)cc1,i,i,i,i,i,nt
O=C(CCCCCBr)N1CCC(CC2CC(c3ccc(Cl)cc3)=NO2)(C(=O)NCC2CCCCC2)CC1 (stereo unspecified),i,?,i,i,nt,i
Cc1ccc(NC(=O)c2cc(-n3cnnc3)ccc2Cl)cc1,i,i,i,i,i,i
CC12CC3OS(=O)OC3CC3C4C(C(OCc5ccccc5)C31)C42 (stereo unspecified),nt,nt,nt,nt,i[21 µM],nt
COc1ccc(O)c(C(=O)c2cnn(C(=O)c3cccc(N(C)C)c3)c2)c1,i,18µM,18µM,i,i,i
COc1ccccc1NC(=O)c1cnc(SC)nc1,i,i,i,?,nt,i
CCN(CC)c1ccc(/C=N/NC(=O)c2c[nH]c3ccccc23)cc1,i,23.1µM,?,i,i,i
O=C(Nc1ccc(N2CCCC2)cc1)c1ccccc1F,i,?,10.3µM,i,i,i
SMILES,HepG2 viability,DT40 TDP1 no CPT,DT40 TDP1 CPT,TGFb SMAD3 inh,TDP1 block,IL1B secr inh
CC1=C(C(=O)OCC2CCCCC2)C(c2cccc(Cl)c2Cl)CC(=O)N1 (stereo unspecified),i,i,i,i,i,nt
CCOCCCNC(=O)Nc1cc(C(=O)NCc2ccc(C(C)C)cc2)ccc1N1CCCC1,i,?,26µM,?,i,nt
Clc1ccc(CSc2cnnc3ccccc23)cc1Cl,i,?,?,i,nt,i
O=C(CSc1nc2ccccc2n1Cc1cccc(C(F)(F)F)c1)NCc1ccccc1,i,?,18µM,?,i,nt
CCN(CC)CCNC(=S)Nc1ccc2nc(N3CCN(CC)CC3)cc(C)c2c1,i,?,?,i,nt,-59
CC(C)(C)NC(=O)CN(C(=O)Cn1nnc(-c2ccc(Cl)cc2)n1)C1CCN(Cc2ccccc2)CC1,18µM,21µM,?,16µM,i,-82
Cc1ccccc1Cn1c(=O)n(Cc2ccc(Cl)cc2)c(=O)c2cccnc21,i,16µM,15µM,i,i,nt
CCN(CC)CCn1c(SCC(=O)NCCC2=CCCCC2)nc2c(sc3ccccc32)c1=O,i,?,?,i,i,-60
COc1cc(CN2CCN(C(O)(c3ccccc3)c3ccccc3)CC2)cc(OC)c1OC,i,15µM,?,i,nt,-69
O=C(c1ccc(NS(=O)(=O)c2ccc3c(c2)OCCO3)cc1)N1CCCCC1,i,21µM,?,i,nt,?
CCCc1cnc(Nc2nc(C(N)Cc3ccc(C(F)(F)F)cc3)cs2)nc1 (stereo unspecified),11µM,21µM,?,?,nt,?
CC1(C)Cc2c(c(-c3ccco3)nc3sc4c(NCCCO)ncnc4c23)CO1,i,8.2µM,10µM,i,i,i
CCOc1ccccc1NC(=O)CSc1nnc(CNC(=O)COc2ccc(Cl)cc2)o1,i,i,i,i,i,i
CCC[C@H]1COCCS(=O)(=O)N1Cc1ccc(F)cc1,i,i,i,i,nt,nt
CCOC(=O)c1cc(-c2ccccc2)n(CC(=O)Nc2ccc(OC)c(OC)c2)c1C,i,?,?,i,i,i
CC(=O)c1ccc(S(=O)(=O)NCCC(=O)NCCc2c[nH]c3ccccc23)cc1,i,?,?,i,i,i
CCCCc1nnc(NC(=O)Cc2ccc(S(=O)(=O)N3CCOCC3)s2)s1,i,i,i,i,i,i
O=C(O)c1ccc(S(=O)(=O)N[C@H](Cc2ccc([N+](=O)[O-])cc2)C(=O)O)cc1,nt,nt,nt,nt,i,nt
CCc1nc2ccc(C(=O)N3CCN(c4cc(C)ccc4C)CC3)cc2nc1CC,i,?,?,?,i,i
CC1CCN(c2c(NCC3CCC(C(=O)Nc4ccccn4)CC3)c(=O)c2=O)CC1 (stereo unspecified),i,?,i,i,i,i
CCc1ccc(CNC(=O)COc2cc(=O)n(CC)c3ccccc23)cc1,i,25.9µM,?,?,i,nt
COc1ccc(-n2nnnc2C(C2CC2)N2CCN(C/C=C/c3ccccc3)CC2)cc1 (stereo unspecified),i,?,?,?,nt,i
CCCCOc1ccc(C(=O)OCC(=O)N2CCOCC2)cc1,i,?,i,i,i,i
COc1nc(N)nc(NC(=O)c2cccs2)c1N=O,13µM,2.3µM,2.1µM,?,nt,-87
